Measured values from PubChem BioAssay AID2275 (Broad Institute, 2010).
Among all 30,000 compounds or so, about 190 (0.63%) were called active. The sample as a whole holds a higher share of actives than the screen did. Values without a mark were called inactive. Cut-off read from the data, not from the text of the source: active = viability loss activity score above about 50%; inconclusive = no clear call, values can overlap the other calls; inactive = below about 35%.

assay: cytotoxicity in HRASV12-transformed BJ fibroblasts – cell-based, luminescence, CellTiterGlo ATP, primary screen (AID 2275); settings: BJeLR fibroblasts viability, 48 h, active compounds read high, HRASV12, hTERT and SV40 LT/ST transformed, concentration not given here;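 note: higher score means fewer live cells and less ATP luminescence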

Row | Structure (SMILES) | viability loss activity score
1 | Cc1ccc(CNC(=O)CCC(=O)Nc2ccc3nc(N4CCCCC4)cc(C)c3c2)cc1 | 0.494%
2 | Cc1noc(C)c1S(=O)(=O)Nc1ccc2c(c1)C(=O)N([C@@H](C)CO)C[C@H](C)[C@H](CN(C)Cc1ccc(C(=O)Nc3ccccc3N)cc1)O2 | 6.72%
3 | CCOC(=O)N1CCN(C(=O)CSc2ncnc3c2nnn3Cc2ccc(F)cc2)CC1 | -1.44%
4 | C[C@H]1CN([C@@H](C)CO)C(=O)c2cc(NC(=O)Cc3cn(C)c4ccccc34)ccc2O[C@H]1CN(C)Cc1ccc(Cl)c(Cl)c1 | -2.28%
5 | CC(C)(C)C(=O)CSc1nc2ccccc2c(=O)n1CC1CC1 | -4.35%
6 | Cc1ccc(S(=O)(=O)N(C)C[C@@H]2Oc3ccc(NS(=O)(=O)c4cccs4)cc3C(=O)N([C@@H](C)CO)C[C@H]2C)cc1 | -3.75%
7 | O=C(Nc1cccnc1)c1cc2c(s1)-c1ccccc1CC2 | 2.6%
8 | O=C(NCCc1ccccc1)c1ccc(NC2=NC3CS(=O)(=O)CC3S2)cc1 (stereo unspecified) | 2.13%
9 | Cn1c(Cc2nc(-c3cnccn3)no2)nnc1SCC(=O)Nc1ccc(Cl)cc1 | -7.21%
10 | CC1CCCCN1C(=O)CSc1nc(-c2ccccc2)cc(C(F)(F)F)n1 (stereo unspecified) | -1.5%
11 | S=C(Nc1cccc(Cl)c1)N1CCCN(Cc2ccccc2Cl)C1 | -1.27%
12 | CCOc1cc(CNc2ccc(OC)cc2)ccc1OCC(=O)NC(C)(C)C | -0.358%
13 | CCc1c(C)c(C#N)c2nc3ccccc3n2c1-n1ccnc1 | 1.77%
14 | Cc1cccc(C(=O)Nc2ccc(NC(=O)c3ccco3)cc2)c1 | 0.303%
15 | CCC(NCC(O)Cn1c2ccccc2c2ccccc21)C(=O)O (stereo unspecified) | -1.06%
16 | CC(=O)Nc1ccc(Nc2c3c4c(cccc4[nH]c2=O)C(=O)c2ccccc2-3)cc1 | 59.2% (active)
17 | O=C(NC1CCCCC1)C1CCC(CNS(=O)(=O)c2ccccc2)CC1 (stereo unspecified) | 6.1%
18 | COc1cc(OC)cc(C2C(C#N)=C(N)OC(N)=C2C#N)c1 | 1.86%
19 | O=C(Nc1ccccc1C(=O)O)c1ccc(CN2CCOCC2)cc1 | 8.6%
20 | CC1(C)Cc2c(cnn2-c2ccc(F)cc2)-c2nc3ccccc3nc21 | -0.68%
21 | C=CCn1c(SCc2ccc(C(=O)O)cc2)nnc1-c1cccc(OC)c1 | -6.6%
22 | Cc1cccc[n+]1C/C=C\c1ccccc1 | 13.2%

Row | Structure (SMILES) | viability loss activity score
23 | CCOC(=O)CCN1N=C(c2ccc(CC)cc2)CCC1=O | -3.96%
24 | Cc1ccccc1NCC(=O)NN | -2.54%
25 | COc1ccc(S(=O)(=O)NCCN2CCOCC2)cc1-c1nnc2c3ccccc3c(C)nn12 | 13.3%
26 | CCCC(=O)N1CCC(c2c[nH]c3ccccc23)(c2c[nH]c3ccccc23)CC1 | 5.31%
27 | Cc1ccc(NC(=S)Nc2ccc(C)cc2)cc1 | 2.21%
28 | Cc1c(C(=O)OC2CCCC2)[nH]c2c1C(=O)CCC2 | -0.399%
29 | C=C1SC(Nc2ccc(C)cc2)=NC1(C)C | 0.0102%
30 | CCC1=Nc2cc(C(=O)NCCCN3CCOCC3)ccc2Sc2ccc(Br)cc21 | 7.81%
31 | CC1OC(OC2C(OC3C(O[C@H]4CC[C@@]5(C)C(CC[C@]6(C)C5CC=C5[C@@H]7CC(C)(C)C[C@@H](O)[C@]7(C)CC[C@]56C)C4(C)C)OC(C(=O)O)C(O)C3O)OC(CO)C(O)C2O)C(O)C(O)C1O (stereo partly specified) | 2.12%
32 | COc1cc(OC)c(N(C)C(=O)c2ccc3c(=O)n4c(nc3c2)CCCCC4)cc1Cl | 4.36%
33 | Cc1ccc(S(=O)(=O)N(CC(=O)Nc2ccc3c(c2)OCCO3)C2CCCCC2)cc1 | -4.45%
34 | O=C(Oc1ccc(Br)cc1)c1ccco1 | -1.65%
35 | COc1ccc(C(=O)NCc2cc3cc(Cl)ccc3[nH]2)cc1COc1ccccc1Cl | 13.4%
36 | COC(=O)C1=C(C)N(C)C(=S)NC1c1ccccc1 (stereo unspecified) | -3.34%
37 | Cc1ccc2c(c1)N(CCC(=O)NC1CCC(C)CC1)C(=O)CO2 (stereo unspecified) | -1.39%
38 | Cc1ccc(CC2C(=O)N(c3cccc(C(F)(F)F)c3)C(=O)C2C)cc1 (stereo unspecified) | 1.06%
39 | CCOC(=O)c1cccc(NC(=O)CCOc2ccccc2)c1 | 2.1%
40 | CC(=O)NN1C(=O)c2ccccc2NC1c1ccccc1 (stereo unspecified) | -1.21%
41 | COc1ccc(NC(=O)Nc2cccc3c2O[C@@H](CN(C)C(=O)NC(C)C)[C@H](C)CN([C@H](C)CO)C3=O)cc1 | -0.272%
42 | O=c1n(Cc2ccccc2)c2ccccc2n1Cc1ccccc1 | 6.4%
43 | CC[C@]1(O)C[C@@H]2CN(CCc3c([nH]c4ccccc34)[C@@](C(=O)OC)(c3cc4c(cc3OC)N(C)[C@H]3[C@@](O)(C(=O)OC)[C@H](OC(C)=O)[C@]5(CC)C=CCN6CC[C@]43[C@@H]65)C2)C1 | 64.7% (active)
44 | O=C1CSC(c2ccc(Cl)cc2)N1Nc1nc(Nc2ccccc2)nc(N2CCCCC2)n1 (stereo unspecified) | -7.31%

Row | Structure (SMILES) | viability loss activity score
45 | CC(C)NC(=O)Nc1ccc2c(c1)C(=O)N([C@@H](C)CO)C[C@H](C)[C@H](CN(C)S(=O)(=O)c1cccs1)O2 | -2.18%
46 | O=C1c2ccccc2C(=O)N1CCCC(=O)n1ccc2ccccc21 | -4.38%
47 | Cc1cc(C)c2c(c1)CC(C)(C)c1[nH]c(-c3ccccc3)nc1-2 | -0.635%
48 | O=C1CC(c2ccc(F)cc2)CC(O)=C1C=NCCN1CCN(C(=S)Nc2ccccc2)CC1 (stereo unspecified) | 8.57%
49 | O=C1/C(=C/c2cccc(Br)c2)SC(=S)N1CC(=O)N1CCCc2ccccc21 | -6.26%
50 | N/C(C[n+]1ccccc1)=N\O | -4.49%
51 | CCc1ccc(NC(=O)NC(C)(C)C)cc1 | -4.47%
52 | Cc1ccc(CCNC(=O)C2(NS(=O)(=O)c3cccc4cccnc34)CCCCC2)cc1 | 2.11%
53 | O=C(NCCCN1CCCC1)c1cc(-c2ccncc2)nc2ccccc12 | 3.5%
54 | CCOC(=O)C1CCN(S(=O)(=O)c2ccc(N3C(=O)CC4(CCCC4)C3=O)c(Cl)c2)CC1 | 1.47%
55 | CCOC(=O)c1c(NC(=S)Nc2ccc(OC)cc2)sc2c1CC(C(C)C)OC2 (stereo unspecified) | 3.67%
56 | CC(C)n1c(SCC(=O)O)nc2cc(Cl)ccc21 | 2.11%
57 | COc1ccc(Cn2c(=O)oc3ccccc32)cc1 | -1.69%
58 | NC(=O)Cn1nnc2sc3c(c2c1=O)CCCC3 | 10.6%
59 | C[C@H](CO)N1C[C@H](C)[C@H](CN(C)S(=O)(=O)c2cccs2)Oc2c(NC(=O)Nc3ccc4c(c3)OCO4)cccc2C1=O | 1.64%
60 | Cc1ccc(N2C(=O)c3oc4cc(C)c(C)cc4c(=O)c3C2c2ccc(O)cc2)nc1 (stereo unspecified) | -1.21%
61 | C[C@@H]1CN([C@H](C)CO)C(=O)c2cc(NS(=O)(=O)c3cccs3)ccc2O[C@H]1CN(C)Cc1ccncc1 | 1.52%
62 | CCCCN(Cc1ccccc1)S(=O)(=O)c1ccc2c(c1)oc(=O)n2CC(=O)OCC | -1.44%
63 | Cc1ccc2nc(-c3ccc(NC(=O)C4CCC4)cc3)sc2c1 | -1.59%
64 | CCOC(=O)C1CCN(C(=O)CN2C(=O)c3ccccc3C2=O)CC1 | -3.08%
65 | COC(OC)c1nc(SCC(=O)Nc2ccc(C(C)C)cc2)ncc1C(=O)O | -6.58%
66 | CC(=O)Oc1ccc(N(C(C)=O)S(=O)(=O)c2ccc(Cl)cc2)cc1 | -1.22%

Row | Structure (SMILES) | viability loss activity score
67 | O=C(O)C1=NN(c2ccccc2)C(=O)/C1=C/c1cccs1 | 5.24%
68 | CCOC(=O)c1cc(-c2ccc(C)cc2)n(CC(=O)NCC2CCCO2)c1C (stereo unspecified) | -1.7%
69 | O=C(CSc1ccccn1)NCc1ccccc1 | -3.11%
70 | C=CCSc1nnc2n1CCCN2C(=O)Nc1cccc(Cl)c1 | -3.59%
71 | COc1ccc(NC(=S)N2CCCC(c3ccccc3)=N2)cc1 | -2.21%
72 | CC(C)(C)c1nc(=S)[nH][nH]1 | -5.55%
73 | C=CCNC(=O)/C=C/c1ccc(C(C)C)cc1 | -1.64%
74 | Cc1cc(C)n(-c2ccc(-n3cccc3/C=C(/C#N)S(=O)(=O)c3ccccc3)cc2)n1 | 1.25%
75 | O=C(Nc1cccc(-c2nc3ccccc3o2)c1)c1cccc(OCc2ccccc2)c1 | 10.7%
76 | CCN(CC)C(=O)Cn1cc(SCc2ccccc2)c2ccccc21 | -2.18%
77 | CCOc1cc(-c2cc(C)c3c(ccc4ccccc43)n2)ccc1O | -1.76%
78 | CCc1ccc(/C=C2\Cc3ccccc3C2=O)cc1 | 4.71%
79 | O=C(CSc1ccc(Cl)cc1)N1CCc2ccccc21 | 8.93%
80 | Cc1ccc(CN2CCSc3ccc(C(=O)Nc4ccc(F)cc4)cc32)cc1 | 0.172%
81 | Cc1nnn(C23CC4CC(CC(CC(=O)Nc5ccc(Cl)cc5)(C4)C2)C3)n1 | -2.2%
82 | CC(=O)OCCn1c(=O)c2ccccc2c2ccccc2c1=O | 0.959%
83 | CC(C)NC(=O)N(C)C[C@H]1Oc2ccc(NC(=O)CCCCCC(=O)Nc3ccccc3N)cc2C(=O)N([C@@H](C)CO)C[C@@H]1C | -2.79%
84 | Cc1ccc(S(=O)(=O)Nc2ccc3c(c2)C(=O)N([C@H](C)CO)C[C@H](C)[C@H](CN(C)S(C)(=O)=O)O3)cc1 | 0.992%
85 | COc1ccc(NS(=O)(=O)c2ccc3c(c2)OCC(=O)N3)cc1 | 3.85%
86 | Cc1ccc(S(=O)(=O)N(CC(=O)NC2CC2)C2CCCCC2)cc1 | 5.79%
